# According to article PMC7862700, “An all-to-all approach to the identification of sequence-specific readers for epigenetic DNA modifications on cytosine”:
# Assays:
# Experiment in all cases: DAPPL (digital affinity profiling via proximity ligation, sequencing); 10 mM Tris-HCl pH 7.5, 50 mM NaCl, 1 mM DTT, 4% glycerol, room temperature, 30 min; GST-TFs on glutathione beads, 16-mer random dsDNA library, 0.1% formaldehyde crosslink after washing; high values mean tight binding
# FEV = biological target: T1, FEV (Homo sapiens, UniProt Q99581 1-238); settings: protein: recombinant; tags: N-terminal GST; dsDNA, one strand shown
# T1 sequence: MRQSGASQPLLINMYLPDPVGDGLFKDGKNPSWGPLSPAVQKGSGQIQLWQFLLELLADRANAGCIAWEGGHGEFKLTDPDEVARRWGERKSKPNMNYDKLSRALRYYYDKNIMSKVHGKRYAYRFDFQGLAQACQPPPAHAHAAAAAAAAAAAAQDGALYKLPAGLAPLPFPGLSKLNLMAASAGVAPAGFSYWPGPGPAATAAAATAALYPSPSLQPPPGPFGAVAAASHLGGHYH
# Outline: (§1)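 Pools of DNA-barcoded human transcription factors, expressed in yeast as GST fusions on glutathione beads and combined with a tag-only sample, were incubated with 200 nmole of a 16-mer random double-stranded DNA library. Incubation took 30 min at room temperature in Tris/NaCl/DTT/glycerol buffer and was followed by washing, 0.1% formaldehyde crosslinking, proximity ligation (BsaI/T4 ligase, 1 h, 37 °C), PCR amplification and sequencing on an Illumina NextSeq500. Binding signal is the ratio of a hexamer's read frequency for a factor to its frequency for the tag-only sample.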
# ETV5 = ETV5 (Homo sapiens, UniProt P41161 1-510); settings: protein: recombinant; tags: N-terminal GST; dsDNA, one strand shown
# Chain of ETV5 (P41161 whole entry): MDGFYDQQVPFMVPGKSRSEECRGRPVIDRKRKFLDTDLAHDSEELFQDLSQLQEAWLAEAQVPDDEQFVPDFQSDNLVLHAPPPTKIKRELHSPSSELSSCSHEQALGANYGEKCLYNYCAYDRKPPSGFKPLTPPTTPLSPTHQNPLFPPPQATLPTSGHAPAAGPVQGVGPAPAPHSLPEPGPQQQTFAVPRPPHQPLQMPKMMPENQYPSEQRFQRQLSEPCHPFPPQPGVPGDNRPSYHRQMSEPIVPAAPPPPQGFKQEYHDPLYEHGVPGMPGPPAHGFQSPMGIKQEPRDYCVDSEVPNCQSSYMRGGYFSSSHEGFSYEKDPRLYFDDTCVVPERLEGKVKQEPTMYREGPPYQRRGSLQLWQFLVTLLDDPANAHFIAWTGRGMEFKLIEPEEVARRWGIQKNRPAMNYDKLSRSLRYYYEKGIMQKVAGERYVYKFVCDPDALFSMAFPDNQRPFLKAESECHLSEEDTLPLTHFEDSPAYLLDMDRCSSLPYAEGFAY
# Outline: as §1
# HSF1 = HSF1 (Homo sapiens, UniProt Q00613 1-529); settings: protein: recombinant; tags: N-terminal GST; chain copies: 3; dsDNA, one strand shown
# Chain of HSF1 (Q00613 whole entry): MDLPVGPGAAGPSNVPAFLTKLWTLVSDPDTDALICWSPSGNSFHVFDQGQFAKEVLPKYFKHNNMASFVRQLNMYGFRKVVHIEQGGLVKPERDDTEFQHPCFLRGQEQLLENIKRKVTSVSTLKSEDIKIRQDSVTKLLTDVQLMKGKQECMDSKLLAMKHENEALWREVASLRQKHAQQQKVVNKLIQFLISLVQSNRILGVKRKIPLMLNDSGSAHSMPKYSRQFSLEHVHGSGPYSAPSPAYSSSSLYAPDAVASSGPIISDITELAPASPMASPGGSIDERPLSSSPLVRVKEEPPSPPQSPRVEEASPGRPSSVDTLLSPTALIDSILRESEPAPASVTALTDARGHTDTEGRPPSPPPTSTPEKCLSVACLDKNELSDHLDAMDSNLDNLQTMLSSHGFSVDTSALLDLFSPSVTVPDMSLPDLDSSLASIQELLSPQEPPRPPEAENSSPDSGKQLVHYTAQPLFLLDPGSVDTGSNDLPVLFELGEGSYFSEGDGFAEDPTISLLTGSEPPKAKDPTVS
# Outline: as §1
# SPIC = biological target: T2, SPIC (Homo sapiens, UniProt Q8N5J4 1-248); settings: protein: recombinant; tags: N-terminal GST; dsDNA, one strand shown
# T2 sequence: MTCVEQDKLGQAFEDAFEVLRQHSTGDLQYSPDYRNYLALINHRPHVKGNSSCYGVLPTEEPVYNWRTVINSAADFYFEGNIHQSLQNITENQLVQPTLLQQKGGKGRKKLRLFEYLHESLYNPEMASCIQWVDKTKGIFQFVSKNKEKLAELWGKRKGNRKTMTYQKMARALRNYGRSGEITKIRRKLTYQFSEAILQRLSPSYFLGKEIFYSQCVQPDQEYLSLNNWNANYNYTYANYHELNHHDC
# Outline: as §1
# ELF4 = ELF4 (Homo sapiens, UniProt Q99607 1-663); settings: protein: recombinant; tags: N-terminal GST; dsDNA, one strand shown
# Chain of ELF4 (Q99607 whole entry): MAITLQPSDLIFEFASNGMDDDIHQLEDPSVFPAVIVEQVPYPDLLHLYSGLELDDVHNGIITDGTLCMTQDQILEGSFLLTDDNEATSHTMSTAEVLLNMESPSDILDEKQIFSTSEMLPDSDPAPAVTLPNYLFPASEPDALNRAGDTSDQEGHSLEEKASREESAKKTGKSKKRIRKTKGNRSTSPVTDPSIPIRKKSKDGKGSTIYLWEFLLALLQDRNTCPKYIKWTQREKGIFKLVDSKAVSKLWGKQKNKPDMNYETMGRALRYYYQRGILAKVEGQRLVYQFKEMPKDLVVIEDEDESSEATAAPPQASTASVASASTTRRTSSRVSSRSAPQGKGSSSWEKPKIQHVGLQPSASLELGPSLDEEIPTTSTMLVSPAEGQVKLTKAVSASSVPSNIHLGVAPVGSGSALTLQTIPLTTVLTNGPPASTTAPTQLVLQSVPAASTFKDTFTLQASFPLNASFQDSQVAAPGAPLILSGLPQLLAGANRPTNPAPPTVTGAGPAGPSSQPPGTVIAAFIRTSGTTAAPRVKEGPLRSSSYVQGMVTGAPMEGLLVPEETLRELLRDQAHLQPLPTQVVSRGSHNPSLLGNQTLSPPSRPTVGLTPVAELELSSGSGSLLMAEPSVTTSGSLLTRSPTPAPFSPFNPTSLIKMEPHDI
# Outline: as §1
# ELK4 = biological target: T3, ELK4 (Homo sapiens, UniProt P28324-2 1-405); settings: protein: recombinant; tags: N-terminal GST; dsDNA, one strand shown
# T3 sequence: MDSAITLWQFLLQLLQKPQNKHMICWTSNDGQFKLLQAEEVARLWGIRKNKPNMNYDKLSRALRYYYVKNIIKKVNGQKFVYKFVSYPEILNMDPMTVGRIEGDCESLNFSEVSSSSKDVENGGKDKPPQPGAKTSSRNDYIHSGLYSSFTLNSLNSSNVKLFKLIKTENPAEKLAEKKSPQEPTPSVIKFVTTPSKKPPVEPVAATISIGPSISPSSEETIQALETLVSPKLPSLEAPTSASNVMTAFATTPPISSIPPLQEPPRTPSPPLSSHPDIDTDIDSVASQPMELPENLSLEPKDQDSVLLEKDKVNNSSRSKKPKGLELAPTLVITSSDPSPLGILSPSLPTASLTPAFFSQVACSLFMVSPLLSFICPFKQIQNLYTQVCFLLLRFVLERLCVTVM
# Outline: as §1
# ETV2 = biological target: T4, ETV2 (Homo sapiens, UniProt O00321 1-342); settings: protein: recombinant; tags: N-terminal GST; dsDNA, one strand shown
# T4 sequence: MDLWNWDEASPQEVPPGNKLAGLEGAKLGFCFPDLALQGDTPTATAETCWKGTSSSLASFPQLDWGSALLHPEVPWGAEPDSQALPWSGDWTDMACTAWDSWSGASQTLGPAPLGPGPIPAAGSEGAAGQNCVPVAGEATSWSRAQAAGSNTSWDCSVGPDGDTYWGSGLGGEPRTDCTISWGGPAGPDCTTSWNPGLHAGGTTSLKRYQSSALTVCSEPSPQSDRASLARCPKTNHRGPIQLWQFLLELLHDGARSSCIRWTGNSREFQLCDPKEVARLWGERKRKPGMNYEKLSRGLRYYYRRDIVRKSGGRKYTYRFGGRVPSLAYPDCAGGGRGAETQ
# Outline: as §1
# ELF3 = biological target: T5, ELF3 (Homo sapiens, UniProt P78545 1-371); settings: protein: recombinant; tags: N-terminal GST; dsDNA, one strand shown
# T5 sequence: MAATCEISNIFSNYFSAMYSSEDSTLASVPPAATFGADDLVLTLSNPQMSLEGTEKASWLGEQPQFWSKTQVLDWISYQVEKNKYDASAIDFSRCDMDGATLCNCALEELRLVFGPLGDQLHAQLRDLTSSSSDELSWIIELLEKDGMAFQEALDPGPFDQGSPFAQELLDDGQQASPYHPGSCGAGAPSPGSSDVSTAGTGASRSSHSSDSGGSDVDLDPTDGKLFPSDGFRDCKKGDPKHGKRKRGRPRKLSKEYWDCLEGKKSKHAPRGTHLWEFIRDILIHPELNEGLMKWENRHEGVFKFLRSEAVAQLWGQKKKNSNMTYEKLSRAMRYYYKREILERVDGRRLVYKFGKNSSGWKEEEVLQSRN
# Outline: as §1
# CRX = CRX (Homo sapiens, UniProt O43186 1-299); settings: protein: recombinant; tags: N-terminal GST; dsDNA, one strand shown
# Chain of CRX (O43186 whole entry): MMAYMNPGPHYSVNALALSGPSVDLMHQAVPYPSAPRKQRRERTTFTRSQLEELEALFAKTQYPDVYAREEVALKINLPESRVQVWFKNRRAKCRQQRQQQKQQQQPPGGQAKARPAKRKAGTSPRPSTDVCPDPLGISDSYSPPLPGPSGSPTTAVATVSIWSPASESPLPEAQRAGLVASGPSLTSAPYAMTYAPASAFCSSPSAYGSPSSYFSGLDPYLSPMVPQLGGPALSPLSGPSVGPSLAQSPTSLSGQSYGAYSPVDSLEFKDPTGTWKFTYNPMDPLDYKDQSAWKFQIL
# Outline: as §1
# ETV1 = ETV1 (Homo sapiens, UniProt P50549 1-477); settings: protein: recombinant; tags: N-terminal GST; dsDNA, one strand shown
# Chain of ETV1 (P50549 whole entry): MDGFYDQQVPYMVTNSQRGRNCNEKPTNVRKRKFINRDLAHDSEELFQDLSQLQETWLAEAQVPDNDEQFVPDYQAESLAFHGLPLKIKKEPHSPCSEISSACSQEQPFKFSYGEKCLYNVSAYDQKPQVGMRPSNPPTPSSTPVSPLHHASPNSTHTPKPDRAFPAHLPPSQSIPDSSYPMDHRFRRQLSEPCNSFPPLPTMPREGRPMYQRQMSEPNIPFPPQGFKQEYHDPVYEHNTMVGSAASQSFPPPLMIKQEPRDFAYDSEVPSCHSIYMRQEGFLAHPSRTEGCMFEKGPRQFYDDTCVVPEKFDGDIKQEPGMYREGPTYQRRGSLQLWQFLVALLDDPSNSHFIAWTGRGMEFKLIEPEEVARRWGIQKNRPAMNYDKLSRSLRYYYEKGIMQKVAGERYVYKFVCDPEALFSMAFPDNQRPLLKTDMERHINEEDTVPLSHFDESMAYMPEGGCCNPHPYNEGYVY
# Outline: as §1
# ERF = biological target: T6, ERF (Homo sapiens, UniProt P50548 1-548); settings: protein: recombinant; tags: N-terminal GST; dsDNA, one strand shown
# T6 sequence: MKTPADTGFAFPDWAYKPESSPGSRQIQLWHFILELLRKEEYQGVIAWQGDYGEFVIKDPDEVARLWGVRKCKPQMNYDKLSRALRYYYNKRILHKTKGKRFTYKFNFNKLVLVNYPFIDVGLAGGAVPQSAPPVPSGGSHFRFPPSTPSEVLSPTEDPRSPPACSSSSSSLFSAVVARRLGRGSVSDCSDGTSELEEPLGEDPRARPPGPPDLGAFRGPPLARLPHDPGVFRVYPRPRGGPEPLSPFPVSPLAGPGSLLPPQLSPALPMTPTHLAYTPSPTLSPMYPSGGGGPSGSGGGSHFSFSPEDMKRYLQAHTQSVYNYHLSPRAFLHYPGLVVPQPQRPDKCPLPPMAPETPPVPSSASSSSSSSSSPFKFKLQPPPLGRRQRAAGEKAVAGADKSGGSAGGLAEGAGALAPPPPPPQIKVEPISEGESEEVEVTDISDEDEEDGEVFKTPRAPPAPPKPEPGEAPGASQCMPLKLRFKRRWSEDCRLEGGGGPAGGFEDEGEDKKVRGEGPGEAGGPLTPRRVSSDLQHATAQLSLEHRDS
# Outline: as §1
# ETV3L = biological target: T7, ETV3L (Homo sapiens, UniProt Q6ZN32 1-361); settings: protein: recombinant; tags: N-terminal GST; dsDNA, one strand shown
# T7 sequence: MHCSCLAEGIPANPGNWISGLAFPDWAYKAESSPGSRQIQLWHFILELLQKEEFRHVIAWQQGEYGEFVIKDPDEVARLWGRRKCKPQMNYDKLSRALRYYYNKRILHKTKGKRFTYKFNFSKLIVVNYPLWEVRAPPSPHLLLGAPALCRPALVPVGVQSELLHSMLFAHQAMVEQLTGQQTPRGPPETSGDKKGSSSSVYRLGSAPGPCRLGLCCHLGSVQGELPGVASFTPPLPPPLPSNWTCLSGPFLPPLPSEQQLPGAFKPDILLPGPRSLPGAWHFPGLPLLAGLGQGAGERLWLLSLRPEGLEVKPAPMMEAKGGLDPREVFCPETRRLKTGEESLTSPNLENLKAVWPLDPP
# Outline: as §1
# ETS2 = biological target: T8, ETS2 (Homo sapiens, UniProt P15036 1-469); settings: protein: recombinant; tags: N-terminal GST; dsDNA, one strand shown
# T8 sequence: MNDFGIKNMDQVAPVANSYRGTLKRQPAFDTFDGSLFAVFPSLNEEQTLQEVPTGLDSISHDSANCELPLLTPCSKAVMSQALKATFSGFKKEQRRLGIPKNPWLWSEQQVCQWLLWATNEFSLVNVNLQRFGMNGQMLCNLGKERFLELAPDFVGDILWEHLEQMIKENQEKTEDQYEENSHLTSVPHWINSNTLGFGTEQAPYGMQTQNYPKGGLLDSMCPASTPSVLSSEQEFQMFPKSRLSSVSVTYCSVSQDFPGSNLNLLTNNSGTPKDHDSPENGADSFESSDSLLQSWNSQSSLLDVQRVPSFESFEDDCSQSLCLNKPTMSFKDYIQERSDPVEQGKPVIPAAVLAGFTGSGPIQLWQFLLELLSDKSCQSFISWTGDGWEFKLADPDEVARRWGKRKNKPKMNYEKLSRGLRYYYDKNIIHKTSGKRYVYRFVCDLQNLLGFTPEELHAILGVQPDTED
# Outline: as §1
# SPDEF = biological target: T9, SPDEF (Homo sapiens, UniProt O95238 1-335); settings: protein: recombinant; tags: N-terminal GST; dsDNA, one strand shown
# T9 sequence: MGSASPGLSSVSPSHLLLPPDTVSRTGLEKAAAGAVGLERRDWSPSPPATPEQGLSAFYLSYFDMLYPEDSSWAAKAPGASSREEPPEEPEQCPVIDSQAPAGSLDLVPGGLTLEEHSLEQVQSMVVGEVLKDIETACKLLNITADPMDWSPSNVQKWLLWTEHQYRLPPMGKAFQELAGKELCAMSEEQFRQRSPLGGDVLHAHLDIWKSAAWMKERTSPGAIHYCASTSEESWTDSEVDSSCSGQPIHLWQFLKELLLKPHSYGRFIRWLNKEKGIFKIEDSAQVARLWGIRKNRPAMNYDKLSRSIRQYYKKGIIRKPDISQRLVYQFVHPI
# Outline: as §1
# ETV7 = biological target: T10, ETV7 (Homo sapiens, UniProt Q9Y603 1-341); settings: protein: recombinant; tags: N-terminal GST; dsDNA, one strand shown
# T10 sequence: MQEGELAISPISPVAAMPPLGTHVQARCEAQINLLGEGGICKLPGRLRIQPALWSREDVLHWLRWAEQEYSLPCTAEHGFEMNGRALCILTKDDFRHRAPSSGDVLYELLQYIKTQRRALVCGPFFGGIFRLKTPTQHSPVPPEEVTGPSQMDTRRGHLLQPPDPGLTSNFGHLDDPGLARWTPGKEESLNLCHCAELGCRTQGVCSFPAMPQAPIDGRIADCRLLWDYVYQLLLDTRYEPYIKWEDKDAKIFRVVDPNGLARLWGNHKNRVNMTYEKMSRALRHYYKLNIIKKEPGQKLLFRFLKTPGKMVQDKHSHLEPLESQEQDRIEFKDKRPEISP
# Outline: as §1
# ELF5 = biological target: T11, ELF5 (Homo sapiens, UniProt Q9UKW6-2 1-255); settings: protein: recombinant; tags: N-terminal GST; dsDNA, one strand shown
# T11 sequence: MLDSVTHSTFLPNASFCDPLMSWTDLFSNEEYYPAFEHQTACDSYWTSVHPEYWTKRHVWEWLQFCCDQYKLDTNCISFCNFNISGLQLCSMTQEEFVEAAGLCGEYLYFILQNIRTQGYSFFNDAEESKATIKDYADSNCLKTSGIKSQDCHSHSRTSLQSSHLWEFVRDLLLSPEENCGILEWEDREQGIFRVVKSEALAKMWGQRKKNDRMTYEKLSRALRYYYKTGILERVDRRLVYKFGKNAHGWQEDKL
# Outline: as §1
# ETV3 = biological target: T12, ETV3 (Homo sapiens, UniProt P41162-2 1-143); settings: protein: recombinant; tags: N-terminal GST; dsDNA, one strand shown
# T12 sequence: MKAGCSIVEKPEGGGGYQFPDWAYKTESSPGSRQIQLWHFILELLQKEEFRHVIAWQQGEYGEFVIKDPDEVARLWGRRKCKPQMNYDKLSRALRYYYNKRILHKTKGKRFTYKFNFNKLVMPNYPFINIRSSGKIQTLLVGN
# Outline: as §1
# ETV6 = ETV6 (Homo sapiens, UniProt P41212 1-452); settings: protein: recombinant; tags: N-terminal GST; dsDNA, one strand shown
# Chain of ETV6 (P41212 whole entry): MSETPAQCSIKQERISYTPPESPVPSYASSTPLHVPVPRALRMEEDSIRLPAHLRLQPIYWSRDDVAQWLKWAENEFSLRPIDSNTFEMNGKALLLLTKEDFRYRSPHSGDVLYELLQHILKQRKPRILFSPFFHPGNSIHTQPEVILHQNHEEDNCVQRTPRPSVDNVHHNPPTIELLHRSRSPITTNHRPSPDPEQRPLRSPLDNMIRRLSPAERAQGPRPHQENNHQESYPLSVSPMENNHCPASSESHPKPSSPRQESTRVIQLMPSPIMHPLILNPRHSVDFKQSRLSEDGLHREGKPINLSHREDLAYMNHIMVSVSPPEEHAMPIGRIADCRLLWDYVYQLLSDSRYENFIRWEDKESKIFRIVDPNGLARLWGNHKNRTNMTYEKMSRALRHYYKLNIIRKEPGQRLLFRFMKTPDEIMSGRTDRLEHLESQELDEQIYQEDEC
# Outline: as §1
sequence,measurement,setting,value
CTAAAC,binding signal,FEV,"1.21 fold enrichment (6-mer frequency, TF over GST control)"
same,binding signal,ETV5,"1.18 fold enrichment (6-mer frequency, TF over GST control)"
same,binding signal,HSF1,"1.26 fold enrichment (6-mer frequency, TF over GST control)"
same,binding signal,SPIC,"1.18 fold enrichment (6-mer frequency, TF over GST control)"
same,binding signal,ELF4,"1.26 fold enrichment (6-mer frequency, TF over GST control)"
same,binding signal,ELK4,"1.26 fold enrichment (6-mer frequency, TF over GST control)"
same,binding signal,ETV2,"1.33 fold enrichment (6-mer frequency, TF over GST control)"
same,binding signal,ELF3,"1.18 fold enrichment (6-mer frequency, TF over GST control)"
same,binding signal,CRX,"1.47 fold enrichment (6-mer frequency, TF over GST control)"
same,binding signal,ETV1,"1.24 fold enrichment (6-mer frequency, TF over GST control)"
same,binding signal,ERF,"1.17 fold enrichment (6-mer frequency, TF over GST control)"
same,binding signal,ETV3L,"1.18 fold enrichment (6-mer frequency, TF over GST control)"
same,binding signal,ETS2,"1.19 fold enrichment (6-mer frequency, TF over GST control)"
same,binding signal,SPDEF,"1.22 fold enrichment (6-mer frequency, TF over GST control)"
same,binding signal,ETV7,"1.2 fold enrichment (6-mer frequency, TF over GST control)"
same,binding signal,ELF5,"1.19 fold enrichment (6-mer frequency, TF over GST control)"
same,binding signal,ETV3,"1.25 fold enrichment (6-mer frequency, TF over GST control)"
same,binding signal,ETV6,"1.17 fold enrichment (6-mer frequency, TF over GST control)"
